# Source: PubChem BioAssay (The Scripps Research Institute Molecular Screening Center)
# Sampled rows, rich in hits. Any-hit rate of the full collection: about 4.5%.
# hcDAF-12 act = activators of H. contortus DAF-12 nuclear receptor. HEK293 hcDAF-12 lit1-tk-luc reporter, luminescence; 0% DMSO, 100% Δ7-dafachronic acid. activation, % at 6.8 µM. hit rate 1.4% among 370,000;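 active means activation above the mean of all tested compounds plus 3 SD, cut at about 5.5% in these data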;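 further: 100% = response to 3 µM Δ7-dafachronic acid high control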
# hgDAF12 agonist = activates the H. glycines DAF-12 receptor ligand-binding domain. activation, % at 6.8 µM. HEK293 GAL4-hgDAF12 UAS-luciferase reporter, agonist luminescence; normalized to butyrate control. hit rate 1.8% among 370,000;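 active means activation above a cutoff set at the mean of all screened compounds plus 3 SD, cut at about 10% in these data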;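 further: 0% = DMSO wells and 100% = sodium butyrate wells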
# DAX1 inh-1 = blocks DAX1 repression of SF-1 activated StAR promoter | HEK293T StAR-luciferase reporter, SF-1/DAX-1 repression relief | inhibition, % at 6.8 µM | hit rate 1.1% among 370,000 | AID 652010;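 active means inhibition above the mean over all tested compounds plus 3 SD, cut at about 3.6% in these data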;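 further: 0% = DAX-1 cells with DMSO and 100% = cells lacking DAX-1 with DMSO; higher inhibition means more luminescence from relief of DAX-1 repression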
# GAA850 FXN act = frataxin GAA850 promoter activation. HEK293 lucGAA850 FXN promoter luciferase reporter, 24 h; percent of 10 µM SAHA response. activation, % at 6 µM. hit rate 0.56% among 360,000;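 active means activation above the average of all compounds screened plus 3 SD, cutoff fixed separately per campaign, cut at about 7.5% in these data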;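 further: 0% = DMSO wells and 100% = 10 µM SAHA wells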
# ssDAF12 agonist = S. stercoralis DAF-12 activation, primary screen. AID 652126. hit rate 1% among 370,000. HEK293 ssDAF-12/GRIP1 lit1-tk-luc reporter, luminescence; % of 3 µM dafachronic acid response. activation, % at 6.8 µM;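 active means activation above the mean over all tested compounds plus 3 SD, cut at about 0.9% in these data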;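 further: 0% = DMSO-only wells and 100% = 3 µM delta7-dafachronic acid wells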
# DAX1 inh-2 = inhibits human nuclear receptor DAX1 | P51843 | HEK293 Gal4-DAX1 luciferase reporter, luminescence | inhibition, % at 6.75 µM | hit rate 0.99% among 340,000;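 active means inhibition above the mean over all tested compounds plus 3 SD, cut at about 4.2% in these data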;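 further: 0% = DAX1-transfected cells with DMSO and 100% = empty-vector control cells with DMSO; inhibition shows as a rise in luminescence from relieved DAX1 repression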
# Target sequence (P51843 207-470 limits assumed): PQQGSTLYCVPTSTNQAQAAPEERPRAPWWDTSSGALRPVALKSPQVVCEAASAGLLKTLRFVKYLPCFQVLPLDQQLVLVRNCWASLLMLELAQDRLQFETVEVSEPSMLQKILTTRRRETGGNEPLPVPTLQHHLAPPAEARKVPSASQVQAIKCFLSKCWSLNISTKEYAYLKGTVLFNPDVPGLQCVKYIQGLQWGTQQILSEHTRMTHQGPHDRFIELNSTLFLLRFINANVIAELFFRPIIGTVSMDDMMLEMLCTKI
# DAX1 inh confirm = confirmation of human DAX1 (NR0B1) inhibitors | HEK293T StAR-promoter luciferase reporter, SF-1/DAX-1 repression | hit rate 87% among 2,400 | inhibition, % at 6.8 µM | shares compounds with DAX1 inh-1;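 active means inhibition above the average of every tested compound plus 3 SD, cut at about 3.8% in these data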;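 further: 0% = DAX-1 cells with DMSO and 100% = no DAX-1 control cells with DMSO; active compounds raise luminescence by relieving repression of the StAR reporter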
# SF1 mutant ctr = nonselective inhibitor or artifact in SF-1 mutant DAX1 counter-screen. hit rate 78% among 2,400. shares compounds with DAX1 inh-1. HEK293 StAR-luciferase, SF-1 AF2 mutant, luminescence. inhibition, % at 6.8 µM. AID 652136;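 active means inhibition above the mean of all tested compounds plus 3 SD, cut at about 3% in these data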;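 further: 0% = DAX-1 transfected cells with DMSO and 100% = cells without DAX-1 with DMSO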
# LXR ag = LXR-beta agonism as hcDAF-12 counter-screen; shares compounds with hcDAF-12 act; HEK293 Gal4-LXR tk-luc reporter, luminescence, 24 h; normalized: DMSO 0%, positive control 100%; activation, % at 6.8 µM; 3,400 tested, under 10 active; AID 743027;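 active means mean percent activation of the reporter above a cutoff set as the average over tested compounds plus their standard deviation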
# Target sequence (P55055 whole entry, looked up, the tested form may be a part): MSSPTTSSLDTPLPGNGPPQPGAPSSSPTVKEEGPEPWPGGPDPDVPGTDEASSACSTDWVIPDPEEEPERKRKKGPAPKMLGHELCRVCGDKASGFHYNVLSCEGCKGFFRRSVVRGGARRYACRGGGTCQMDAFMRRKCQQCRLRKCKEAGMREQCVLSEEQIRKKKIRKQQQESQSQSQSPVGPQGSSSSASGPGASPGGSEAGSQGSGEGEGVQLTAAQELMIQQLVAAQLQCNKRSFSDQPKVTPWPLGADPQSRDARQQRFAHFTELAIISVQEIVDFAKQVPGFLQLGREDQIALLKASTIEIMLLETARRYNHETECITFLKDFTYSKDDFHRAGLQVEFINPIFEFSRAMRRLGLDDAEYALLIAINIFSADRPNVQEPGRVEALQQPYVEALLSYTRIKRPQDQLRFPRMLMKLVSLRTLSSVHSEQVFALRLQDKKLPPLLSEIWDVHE
# hcDAF12 conf = confirmation of H. contortus DAF-12 agonists; hit rate 61% among 3,400; HEK293 hcDAF-12 lit1-tk-luc reporter, luminescence; % of Δ7-dafachronic acid response; shares compounds with hcDAF-12 act; activation, % at 6.8 µM;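 active means mean activation across triplicate tests above the threshold derived from the earlier primary screen, cut at about 5.5% in these data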;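 further: 0% = DMSO only wells and 100% = 3 µM Δ7-dafachronic acid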
# hgDAF12 conf = confirmation of H. glycines DAF-12 agonists; hit rate 80% among 3,300; AID 743050; activation, % at 6.8 µM; HEK293 GAL4-hgDAF12 luciferase reporter, agonist mode; percent of butyrate response; shares compounds with hgDAF12 agonist;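 active means mean activation over triplicate wells above the hit cutoff derived from the earlier primary screen, cut at about 11% in these data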;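 further: 0% = DMSO low control and 100% = 2 mM sodium butyrate high control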
# LXRb DAF12 ctr = counter-screen for DAF-12 agonists: agonists of human LXR-beta; activation, % at 6.8 µM; HEK293 Gal4-LXR luciferase reporter, 24 h; shares compounds with hgDAF12 agonist; 3,300 tested, under 10 active; AID 743051;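 active means mean activation of the triplicate above a set limit carried over from the primary screen, none filed active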
# Numbers without * were called inactive; · = no result given.
SMILES,hcDAF-12 act,hgDAF12 agonist,DAX1 inh-1,GAA850 FXN act,ssDAF12 agonist,DAX1 inh-2,DAX1 inh confirm,SF1 mutant ctr,LXR ag,hcDAF12 conf,hgDAF12 conf,LXRb DAF12 ctr
CCC(CC)c1nnc(NC(=O)c2cc(-c3ccccc3)nc3ccccc23)s1,-1,1,0,1,-2,0,·,·,·,·,·,·
Cc1cc(-c2nc3ccccc3[nH]2)ccc1N,6.4*,15*,8.0*,4,1.2*,2,14*,7.2*,·,·,17*,1
CC(C)(C)c1ccc(-c2nnc(SCc3ccccc3)n2Cc2ccco2)cc1,-1,-4,-2,·,-2,·,·,·,·,·,·,·
CCCCC(=O)N(Cc1ccccc1)c1ccccc1C(=O)Nc1cc(OC)ccc1OC,-1,0,-1,·,-1,·,·,·,·,·,·,·
Cc1ccccc1CNC1CCC12CCC(c1ccccc1)CC2 (configuration not stated),-1,2,·,·,-1,·,·,·,·,·,·,·
Fc1ccccc1SCc1nnc(-c2ccccc2Br)o1,5,14*,6.5*,4,0,0,16*,7.3*,·,·,20*,1
O=C(Nn1cnnc1)c1ccncc1,0,3,0,-2,-1,1,·,·,·,·,·,·
COc1cccc(/C=C/C(=O)OCC(=O)c2c[nH]c3ccccc23)c1OC,0,0,-1,2,-1,-2,·,·,·,·,·,·
C=Cc1ccc(C(=O)N2CCC(n3nnc4ncccc43)CC2)cc1,-1,2,1,·,-1,·,·,·,·,·,·,·
CN1OC[C@@H]2CN(C(=O)c3ccc([N+](=O)[O-])cc3)[C@H](c3ccccc3Br)C[C@@H]21,0,0,0,·,-1,·,·,·,·,·,·,·
CC(C)c1nnc(NC(=O)c2ccc3c(c2)OCO3)s1,9.6*,15*,4.9*,-1,0,4,12*,2,1,4,7,1
COc1cccc(/C=C2\CC3(OC(=O)C4CCCC4)CCCN2C3)c1 (configuration not stated),-2,-3,0,·,-1,·,·,·,·,·,·,·
O=C(Cc1ccccc1[N+](=O)[O-])OCC(=O)c1c[nH]c2ccccc12,6,6,2,2,1,2,·,·,·,·,·,·
Cc1nnc(SCc2nnc(-c3ccccc3Br)o2)n1-c1ccccc1,-1,3,1,0,0,-1,·,·,·,·,·,·
COc1cccc(-c2cc(C(=O)N3CCCCCC3)no2)c1,8.1*,18*,9.6*,2,1,2,17*,7.3*,2,6.7*,18*,1
CCOC(=O)CSc1nc2ccc(C)cc2cc1C#N,8.9*,14*,5.6*,3,0,4,13*,10.0*,1,4,20*,1
Nc1c2c(nc3sc4c(c13)CCCCC4)CCCCC2,5.8*,16*,5.0*,3,1,1,8.7*,3.5*,·,·,16*,1
C(=N\Nc1nc2ccccc2s1)/c1ccccn1,-5,-14,-3,·,-3,·,·,·,·,·,·,·
CC(=O)NNc1ncnc2c1cnn2-c1ccccc1,0,-1,0,-2,-2,0,·,·,·,·,·,·
COC(=O)c1ccc(N/C=C\C(=O)c2ccc3c(c2)OCO3)cc1,0,-2,1,3,-1,1,·,·,·,·,·,·
CCOC(=O)[C@@]12CCCC=C1N(CCc1ccc(Cl)cc1)C(=O)[C@H]2CC(=O)NCC12CC3CC(CC(C3)C1)C2,-1,3,-1,·,-1,·,·,·,·,·,·,·
CC(c1ccccc1)c1nnc(NC(=O)c2ccc3c(c2)OCO3)s1 (configuration not stated),0,0,1,-2,-1,-1,·,·,·,·,·,·
O=C(NCCc1ccc(Cl)cc1)c1ccc2c(c1)OCO2,4,13*,11*,4,0,1,12*,6.6*,·,·,16*,1
CC1Sc2ccc(C(=O)Nc3ncccc3O)cc2NC1=O (configuration not stated),5,18*,13*,1,0,2,8.3*,3.2*,·,·,15*,1
COc1cccc(-c2nc3ccccc3s2)c1O,16*,25*,7.0*,7,3.5*,0,18*,8.4*,2,15*,21*,1
SMILES,hcDAF-12 act,hgDAF12 agonist,DAX1 inh-1,GAA850 FXN act,ssDAF12 agonist,DAX1 inh-2,DAX1 inh confirm,SF1 mutant ctr,LXR ag,hcDAF12 conf,hgDAF12 conf,LXRb DAF12 ctr
COc1ccc(C2=Nc3ccccc3N(C(=O)c3ccncc3)C2C(=O)NC(C)C)cc1 (configuration not stated),1,5,0,·,-1,·,·,·,·,·,·,·
CC(C)(C)Nc1ncnc2c1cnn2-c1ccccc1,5,16*,9.0*,0,1,1,15*,4.7*,·,·,12*,1
O=C(c1cc(-c2cccc(O)c2)on1)N1CCCCC1,6.9*,22*,8.8*,2,0,1,14*,7.1*,2,5,14*,1
Cc1ccc(-c2cc(=O)c3ccccc3[nH]2)cc1,1,4,0,-1,-1,3,·,·,·,·,·,·
CNc1cc(-c2cccc(N(C)C)c2)ncn1,5,18*,7.2*,5,1.3*,·,16*,5.9*,·,·,15*,1
COC(=O)c1ccc(-c2nc3ccccc3[nH]2)cc1,5,15*,5.3*,4,1,-1,18*,9.4*,·,·,13*,1
CC1CCN(c2ncnc3c2cnn3-c2ccccc2)CC1,4,15*,7.7*,5,0,2,14*,12*,·,·,14*,1
Cc1cnc(NC(=O)COc2ccc3c(c2)CCC3)s1,6.1*,25*,13*,4,1.3*,1,14*,5.3*,·,·,25*,1
